According to PubChem BioAssay (EPA / NIEHS):
Values joined by “and” are separate entries in the source; they are usually repeats but may differ in a detail not shown here. Identical values can stand only once. More than one record can exist for a structure, and the calls need not agree. Active and inactive are the calls of the source. The calls were made as follows: active = hit-call score of the fitted dose curve at least 0.9, where 1 is the maximum; inactive = score below 0.9.

Tests used:
[1] = read-out: Interleukin-6 (IL6), IL6 (gene 3569); assay: BSK_CASM3C_IL6: BioMAP Diversity Plus: CASM3C Assay for Interleukin-6 (IL6) Biomarker Activity for (AID 2283040); conditions: primary human coronary artery smooth muscle cells; actives raise or lower the signal
[2] = read-out: Tissue plasminogen activator (tPA), PLAT (gene 5327); assay: BSK_BE3C_tPA: BioMAP Diversity Plus: BE3C Assay for Tissue plasminogen activator (tPA) Biomarker Activity (AID 2283041); conditions: primary human bronchial epithelial cells; actives raise or lower the signal
Summary of the method: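 tPA measured by ELISA 24 h after dosing human primary bronchial epithelial cells (BE3C system). Changes in either direction were fitted against DMSO. Parallel cultures were stained with SRB to flag overt cytotoxicity.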

[3] = read-out: Interleukin-8 (IL8), CXCL8 (gene 3576); assay: BSK_CASM3C_IL8: BioMAP Diversity Plus: CASM3C Assay for Interleukin-8 (IL8) Biomarker Activity (AID 2283042); conditions: primary human coronary artery smooth muscle cells; actives raise or lower the signal;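 also: IL-8 protein level quantified by ELISA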
[4] = read-out: Human Leukocyte Antigen - DR isotype (HLADR), HLA-DRA (gene 3122); assay: BSK_CASM3C_HLADR: BioMAP Diversity Plus: CASM3C Assay for Human Leukocyte Antigen - DR isotype (HLADR) Biomarker Activity (AID 2283043); conditions: primary human coronary artery smooth muscle cells; actives raise or lower the signal;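 also: cell-surface HLA-DR protein level quantified by ELISA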
[5] = read-out: Macrophage colony-stimulating factor (MCSF), CSF1 (gene 1435); assay: BSK_CASM3C_MCSF: BioMAP Diversity Plus: CASM3C Assay for Macrophage colony-stimulating factor (MCSF) Biomarker Activity (AID 2283044); conditions: primary human coronary artery smooth muscle cells; actives raise or lower the signal;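 also: M-CSF protein amount quantified by ELISA after 24 h exposure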
[6] = read-out: Low-density lipoprotein receptor (LDLR), LDLR (gene 3949); assay: BSK_CASM3C_LDLR: BioMAP Diversity Plus: CASM3C Assay for Low-density lipoprotein receptor (LDLR) Biomarker Activity (AID 2283045); conditions: primary human coronary artery smooth muscle cells; actives raise or lower the signal;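 also: LDLR protein level on the cell surface quantified by ELISA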
[7] = read-out: Monocyte Chemoattractant Protein-1 (MCP1), CCL2 (gene 6347); assay: BSK_CASM3C_MCP1: BioMAP Diversity Plus: CASM3C Assay for Monocyte Chemoattractant Protein-1 (MCP1) Biomarker Activity (AID 2283046); conditions: primary human coronary artery smooth muscle cells; actives raise or lower the signal;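 also: MCP-1 level quantified by ELISA 24 h after dosing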
[8] = BSK_CASM3C_Proliferation: Cell Proliferation Assessment in the BioMAP Diversity Plus: CASM3C Assay (AID 2283047); conditions: primary human coronary artery smooth muscle cells;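 also: sulforhodamine B total protein stain as relative cell number at 560 nm; sub-confluent cells exposed 48 h before staining; fitted both ways against DMSO so gain or loss of cell number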
[9] = read-out: Monokine induced gamma interferon (MIG), CXCL9 (gene 4283); assay: BSK_CASM3C_MIG: BioMAP Diversity Plus: CASM3C Assay for Monokine induced gamma interferon (MIG) Biomarker Activity (AID 2283048); conditions: primary human coronary artery smooth muscle cells; actives raise or lower the signal;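 also: MIG protein level measured by ELISA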
[10] = read-out: serum amyloid A (SAA), SAA1 (gene 6288); assay: BSK_CASM3C_SAA: BioMAP Diversity Plus: CASM3C Assay for serum amyloid A (SAA) Biomarker Activity (AID 2283049); conditions: primary human coronary artery smooth muscle cells; actives raise or lower the signal;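 also: SAA protein level quantified by ELISA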

Measured: AC50

Nc1ccc2ccccc2c1
inactive: all assays above

CCCCOCCOP(=O)(OCCOCCCC)OCCOCCCC
active: [1] 8.79 µM
inactive: all other assays above

ClC(Cl)=C(c1ccc(Cl)cc1)c1ccccc1Cl
active: [4] 26.1 µM | [5] 16.7 µM | [6] 23.5 µM | [7] 20 µM | [8] 30 µM
inactive: all other assays above

C=CC(=O)OCC(F)(F)C(F)F
inactive: [1] | [2] | [3] | [6] | [7] | [10]
active: [1] 22.9 µM | [2] 14.9 µM | [4] 36.3 µM and 38.8 µM | [5] 30 µM and 18.2 µM | [8] 30 µM | [9] 30 µM and 16.9 µM | [10] 30 µM

OCC(F)(F)OC(F)(F)C(F)(F)OC(F)(F)C(F)(F)OC(F)(F)CO
inactive: [1] | [2] | [3] | [4] | [5] | [6] | [7] | [8] | [9] | [10]
active: [8] 47.2 µM

COC(=O)C(F)(F)C(F)(F)OC(F)(C(F)(F)F)C(F)(F)OC(F)=C(F)F (stereo not given)
inactive: all assays above

O=C(O)C(F)(F)OC(F)(F)C(F)(F)OC(F)(F)F
inactive: [1] | [2] | [3] | [4] | [5] | [6] | [7] | [8] | [9] | [10]
active: [7] 1.03 µM | [9] 1.17 µM

CCOP(=S)(NC(C)C)Oc1ccccc1C(=O)OC(C)C (stereo not given)
inactive: all assays above

OCC(F)(F)OC(F)(F)C(F)(F)OC(F)(F)C(F)(F)OC(F)(F)F
active: [4] 48.6 µM | [5] 17.5 µM | [7] 47.3 µM | [8] 18.7 µM and 28.5 µM | [9] 30 µM | [10] 35 µM
inactive: [1] | [2] | [3] | [4] | [5] | [6] | [7] | [9] | [10]

O=[N+]([O-])c1ccc(Cl)c(Cl)c1
inactive: all assays above

ClC1=C(Cl)C2(Cl)C3C(Cl)C(Cl)CC3C1(Cl)C2(Cl)Cl (stereo not given)
active: [4] 20 µM | [8] 31.1 µM | [10] 20 µM
inactive: all other assays above

COP(=O)(O)OC
inactive: all assays above

CCOP(=S)(OCC)SCSc1ccc(Cl)cc1
active: [7] 0.272 µM
inactive: all other assays above

COP(=O)(CCC(=O)NCO)OC
active: [1] 1.56 µM | [4] 0.3 µM
inactive: [1] | [2] | [3] | [4] | [5] | [6] | [7] | [8] | [9] | [10]

c1ccc(OP(Oc2ccccc2)Oc2ccccc2)cc1
inactive: all assays above

CC(C)(C)c1ccc(O)cc1
inactive: all assays above

CCOP(=S)(OCC)SCSCC
inactive: all assays above

CC(O)C(F)(F)C(F)(F)F (stereo not given)
inactive: all assays above

CSC(C)(C)C=NO
inactive: all assays above

O=C(O)C(F)(OC(F)(F)C(F)(F)C(F)(F)F)C(F)(F)F (stereo not given)
active: [5] 0.218 µM | [8] 5.17 µM
inactive: [1] | [2] | [3] | [4] | [5] | [6] | [7] | [8] | [9] | [10]

CCCCC(CC)COP(=O)(Oc1ccccc1)Oc1ccccc1 (stereo not given)
active: [2] 3.09 µM
inactive: all other assays above

CCCCN(CCCC)N=O
inactive: all assays above

O=C(O)C1C(C(=O)O)C2(Cl)C(Cl)=C(Cl)C1(Cl)C2(Cl)Cl (stereo not given)
inactive: all assays above

O=C(O)C(Cl)Cl
inactive: all assays above

c1ccc2c(c1)sc1ccccc12
inactive: all assays above

CC(C)(C)c1ccccc1OP(=O)(Oc1ccccc1)Oc1ccccc1
active: [6] 4.61 µM | [8] 20 µM
inactive: all other assays above

[N-]=[N+]=[N-]
inactive: all assays above

CCCCCCCc1ccc(O)cc1
inactive: [1] | [7]
active: [2] 32.2 µM | [3] 23 µM | [4] 35.3 µM | [5] 35.5 µM | [6] 31.2 µM | [8] 37 µM | [9] 35.3 µM | [10] 34.4 µM

CCOP(=S)(S)OCC
inactive: all assays above

CC(C)Nc1ccc(Nc2ccccc2)cc1
active: [1] 33.4 µM | [3] 34.1 µM | [4] 20 µM | [5] 20 µM | [6] 31.8 µM | [7] 32.9 µM | [8] 20 µM | [9] 28.2 µM | [10] 32.8 µM
inactive: [2]

c1cc2c3c(cccc3c1)CC2
inactive: all assays above

CCOC(=O)c1ccccc1C(=O)OCC
inactive: all assays above

CCOc1ccc(C(C)(C)COCc2cccc(Oc3ccccc3)c2)cc1
active: [2] 0.668 µM
inactive: all other assays above

CCC1(c2ccccc2)C(=O)N=C(O)NC1=O (stereo not given)
inactive: all assays above

CCOS(=O)(=O)OCC
inactive: all assays above

COCCOCCO
inactive: all assays above

c1ccc2c(c1)Nc1ccccc1S2
inactive: all assays above

Nc1cc2c3c(c1)C(c1ccccc1)=N[C@@H](NC(=O)c1cccnc1)C(=O)N3CC2
inactive: all assays above

CC(Cl)(Cl)C(=O)O
inactive: all assays above

Nc1ccc(Cl)cc1
inactive: all assays above
